The source of these data is ChEMBL document CHEMBL3988442, “University of Dundee, Small-Polar-MMV Screening Library” (2021).

Common to all, as to parameters: scale not given: direction of the effect not stated beside the values
Assay [1] concerns the target Protein translocase subunit SecA (Escherichia coli (strain K12)) (UniProt P10408). Briefly: Assay to Identify E. coli SecA ATPase Inhibitors. The format is functional. Conditions: 30 µM.
In assay [2] the target is T1, Ubiquitin-activating enzyme e1, putative (Leishmania donovani (strain BPK282A1)) (UniProt E9BSI1).
T1 sequence (whole entry): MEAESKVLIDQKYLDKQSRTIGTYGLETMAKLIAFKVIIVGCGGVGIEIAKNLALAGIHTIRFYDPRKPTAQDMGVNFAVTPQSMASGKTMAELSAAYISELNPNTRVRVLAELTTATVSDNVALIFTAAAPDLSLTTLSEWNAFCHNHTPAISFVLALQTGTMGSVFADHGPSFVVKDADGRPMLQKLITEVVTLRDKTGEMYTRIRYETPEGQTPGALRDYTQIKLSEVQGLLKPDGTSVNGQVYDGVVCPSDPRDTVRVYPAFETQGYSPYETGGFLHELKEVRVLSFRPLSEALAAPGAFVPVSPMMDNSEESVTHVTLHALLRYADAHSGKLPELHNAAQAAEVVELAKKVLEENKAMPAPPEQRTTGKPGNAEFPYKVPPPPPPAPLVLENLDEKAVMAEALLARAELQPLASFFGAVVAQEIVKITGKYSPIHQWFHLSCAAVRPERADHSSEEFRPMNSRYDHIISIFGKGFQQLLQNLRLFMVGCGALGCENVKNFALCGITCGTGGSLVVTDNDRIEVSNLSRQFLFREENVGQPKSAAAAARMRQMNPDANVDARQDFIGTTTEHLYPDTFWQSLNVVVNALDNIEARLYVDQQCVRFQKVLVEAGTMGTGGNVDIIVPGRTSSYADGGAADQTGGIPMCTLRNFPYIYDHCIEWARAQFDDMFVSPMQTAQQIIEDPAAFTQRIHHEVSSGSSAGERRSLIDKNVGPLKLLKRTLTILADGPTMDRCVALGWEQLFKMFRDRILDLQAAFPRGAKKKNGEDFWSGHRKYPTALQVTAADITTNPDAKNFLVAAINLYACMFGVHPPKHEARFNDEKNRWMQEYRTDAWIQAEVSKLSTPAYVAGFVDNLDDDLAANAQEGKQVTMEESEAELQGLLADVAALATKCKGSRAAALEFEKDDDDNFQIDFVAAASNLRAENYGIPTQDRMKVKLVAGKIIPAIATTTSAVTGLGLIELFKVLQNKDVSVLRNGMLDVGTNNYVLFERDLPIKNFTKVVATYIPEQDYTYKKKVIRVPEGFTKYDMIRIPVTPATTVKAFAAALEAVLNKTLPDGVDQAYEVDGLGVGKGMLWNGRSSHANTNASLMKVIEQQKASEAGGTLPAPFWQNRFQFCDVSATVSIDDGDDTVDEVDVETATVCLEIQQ
Description: Leishmania donovani Ubiquitin Activating Enzyme (LdE1). The format is functional. Conditions: 30 µM.

Assay [3] concerns the target AMP-activated protein kinase, AMPK (Homo sapiens) (UniProt P54646+O43741+P54619+Q9UGJ0+Q9Y478+Q13131+Q9UGI9). Description: AMP-dependent Kinase enzyme assay. An in vitro enzyme assay that detects ADP turnover that is directly proportional to AMPK activity. This uses naive AMPK that is activated during the assay with MK-8722. The format is functional. Conditions: 30 µM.

In assay [4] the target is Sialic acid-binding Ig-like lectin 9 (Homo sapiens) (UniProt Q9Y336). Description: Hs-Siglec9 ALPHAscreen SOP 20170721. Conditions: 10 µM.
Assay [5] relates to Trypanosoma cruzi. Briefly: Trypanosoma cruzi phosphomannomutase and mannose-1-phosphate guanylyltransferase assay. Conditions: 10 µM. The format is functional.
The target in assay [6] is T2, Arginase-2, mitochondrial (Homo sapiens) (UniProt P78540).
T2 sequence (whole entry): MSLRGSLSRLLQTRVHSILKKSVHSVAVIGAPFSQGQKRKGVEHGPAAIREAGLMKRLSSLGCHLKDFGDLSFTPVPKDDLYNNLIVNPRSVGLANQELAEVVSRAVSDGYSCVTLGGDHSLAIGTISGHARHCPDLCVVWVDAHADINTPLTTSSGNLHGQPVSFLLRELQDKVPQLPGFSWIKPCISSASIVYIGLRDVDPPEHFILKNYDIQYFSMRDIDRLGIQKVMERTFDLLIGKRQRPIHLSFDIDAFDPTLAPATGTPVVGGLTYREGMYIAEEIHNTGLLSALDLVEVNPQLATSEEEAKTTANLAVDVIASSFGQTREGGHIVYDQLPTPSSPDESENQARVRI
Briefly: in vitro enzyme assay to detect the production of urea directly proportional to the activity of Arginase II. Also: in the data most compounds retested in dose-response had high values. The assay is classed as functional. To be noted: 33.3 µM.

The target in assay [7] is T3, Proteasome subunit beta (Trypanosoma cruzi) (UniProt O96673).
T3 sequence (whole entry): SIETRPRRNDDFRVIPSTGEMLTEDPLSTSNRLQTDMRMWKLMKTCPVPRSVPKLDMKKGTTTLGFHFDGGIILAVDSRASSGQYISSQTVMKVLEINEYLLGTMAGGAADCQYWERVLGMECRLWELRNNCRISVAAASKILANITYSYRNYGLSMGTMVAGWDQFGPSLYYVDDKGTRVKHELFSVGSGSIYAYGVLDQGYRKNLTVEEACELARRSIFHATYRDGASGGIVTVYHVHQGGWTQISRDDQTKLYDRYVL
Description: Trypanosoma cruzi proteasome chymotrypsin-like activity (TcProtChymo) assay. Also: in the data most compounds retested in dose-response had high values. The format is functional. Conditions: 9.37 µM.

The species named for assay [8] is Homo sapiens. Description: To identify inhibition of the IFN signalling (Jak-Stat) pathway via expression of an eGFP reporter gene under the control of an IFN-stimulated response element (ISRE) containing MxA promoter. The assay is classed as functional. To be noted: 30 µM.
Assay [9] deals with T4, Tyrosyl-tRNA synthetase, putative (Trypanosoma cruzi (strain CL Brener)) (UniProt Q4DSP6).
T4 sequence (whole entry): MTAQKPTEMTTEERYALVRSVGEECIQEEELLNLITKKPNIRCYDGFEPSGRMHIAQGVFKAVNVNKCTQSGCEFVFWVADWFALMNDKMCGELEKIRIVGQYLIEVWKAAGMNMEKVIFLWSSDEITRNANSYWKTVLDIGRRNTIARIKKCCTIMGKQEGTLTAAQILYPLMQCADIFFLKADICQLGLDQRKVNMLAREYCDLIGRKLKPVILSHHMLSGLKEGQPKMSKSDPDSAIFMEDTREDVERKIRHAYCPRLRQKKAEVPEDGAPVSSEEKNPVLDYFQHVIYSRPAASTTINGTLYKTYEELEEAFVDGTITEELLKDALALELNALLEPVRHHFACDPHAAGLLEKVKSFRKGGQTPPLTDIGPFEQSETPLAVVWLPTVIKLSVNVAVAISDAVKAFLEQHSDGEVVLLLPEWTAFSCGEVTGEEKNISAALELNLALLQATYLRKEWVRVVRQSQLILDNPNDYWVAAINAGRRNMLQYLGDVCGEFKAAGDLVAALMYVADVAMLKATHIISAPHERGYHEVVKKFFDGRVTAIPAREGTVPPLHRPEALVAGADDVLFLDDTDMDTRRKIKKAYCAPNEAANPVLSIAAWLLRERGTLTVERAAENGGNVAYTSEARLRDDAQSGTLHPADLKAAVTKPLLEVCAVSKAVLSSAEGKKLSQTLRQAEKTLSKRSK
Briefly: Trypanosoma cruzi tyrosyl tRNA synthetase (TcYRS) _High Tyrosine SOP. Also: in the data most compounds retested in dose-response had high values. The format is functional. Conditions: 30 µM.

For assay [10], the target named is T4, Tyrosyl-tRNA synthetase, putative (Trypanosoma cruzi (strain CL Brener)). Description: Trypanosoma cruzi tyrosyl tRNA synthetase (TcYRS) SOP. The format is functional. Conditions: 30 µM.
Assay [11] addresses Chromo domain-containing protein 1 (Saccharomyces cerevisiae (strain ATCC 204508 / S288c) (Baker's yeast)) (UniProt P32657). Description: ScCHD-1 Enzyme Inhibition Assay. Also: in the data most compounds retested in dose-response had high values. The assay is classed as functional. To be noted: 30 µM.

For some of these results: Measured potencies and affinities stand elsewhere.

Protein translocase subunit SecA (Escherichia coli (strain K12)), sequence (P10408 whole entry): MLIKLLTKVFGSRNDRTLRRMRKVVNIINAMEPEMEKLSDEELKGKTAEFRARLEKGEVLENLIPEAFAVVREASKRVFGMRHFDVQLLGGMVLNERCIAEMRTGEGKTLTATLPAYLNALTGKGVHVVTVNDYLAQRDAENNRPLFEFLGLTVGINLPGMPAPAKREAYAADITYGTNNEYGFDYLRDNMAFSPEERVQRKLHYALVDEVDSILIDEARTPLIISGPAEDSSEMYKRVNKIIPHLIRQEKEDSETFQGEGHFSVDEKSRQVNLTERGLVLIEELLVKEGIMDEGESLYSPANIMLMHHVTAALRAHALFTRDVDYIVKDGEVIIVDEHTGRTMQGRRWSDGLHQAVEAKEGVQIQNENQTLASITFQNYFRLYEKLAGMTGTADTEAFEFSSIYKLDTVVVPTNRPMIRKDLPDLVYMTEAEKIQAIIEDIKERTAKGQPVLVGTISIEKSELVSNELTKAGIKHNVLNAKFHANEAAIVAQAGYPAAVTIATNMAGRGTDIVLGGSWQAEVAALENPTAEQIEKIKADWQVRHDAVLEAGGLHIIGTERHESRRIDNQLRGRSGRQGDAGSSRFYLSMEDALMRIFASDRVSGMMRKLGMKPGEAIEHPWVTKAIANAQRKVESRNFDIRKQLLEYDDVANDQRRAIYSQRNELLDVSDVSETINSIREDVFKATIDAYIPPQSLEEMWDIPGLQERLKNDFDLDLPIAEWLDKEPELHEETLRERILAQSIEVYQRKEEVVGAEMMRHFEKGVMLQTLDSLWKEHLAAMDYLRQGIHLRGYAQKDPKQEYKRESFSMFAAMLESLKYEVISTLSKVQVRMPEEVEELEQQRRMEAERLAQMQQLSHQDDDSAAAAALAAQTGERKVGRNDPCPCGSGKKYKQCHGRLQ
Chromo domain-containing protein 1 (Saccharomyces cerevisiae (strain ATCC 204508 / S288c) (Baker's yeast)), sequence (P32657 whole entry, the tested form may be a part): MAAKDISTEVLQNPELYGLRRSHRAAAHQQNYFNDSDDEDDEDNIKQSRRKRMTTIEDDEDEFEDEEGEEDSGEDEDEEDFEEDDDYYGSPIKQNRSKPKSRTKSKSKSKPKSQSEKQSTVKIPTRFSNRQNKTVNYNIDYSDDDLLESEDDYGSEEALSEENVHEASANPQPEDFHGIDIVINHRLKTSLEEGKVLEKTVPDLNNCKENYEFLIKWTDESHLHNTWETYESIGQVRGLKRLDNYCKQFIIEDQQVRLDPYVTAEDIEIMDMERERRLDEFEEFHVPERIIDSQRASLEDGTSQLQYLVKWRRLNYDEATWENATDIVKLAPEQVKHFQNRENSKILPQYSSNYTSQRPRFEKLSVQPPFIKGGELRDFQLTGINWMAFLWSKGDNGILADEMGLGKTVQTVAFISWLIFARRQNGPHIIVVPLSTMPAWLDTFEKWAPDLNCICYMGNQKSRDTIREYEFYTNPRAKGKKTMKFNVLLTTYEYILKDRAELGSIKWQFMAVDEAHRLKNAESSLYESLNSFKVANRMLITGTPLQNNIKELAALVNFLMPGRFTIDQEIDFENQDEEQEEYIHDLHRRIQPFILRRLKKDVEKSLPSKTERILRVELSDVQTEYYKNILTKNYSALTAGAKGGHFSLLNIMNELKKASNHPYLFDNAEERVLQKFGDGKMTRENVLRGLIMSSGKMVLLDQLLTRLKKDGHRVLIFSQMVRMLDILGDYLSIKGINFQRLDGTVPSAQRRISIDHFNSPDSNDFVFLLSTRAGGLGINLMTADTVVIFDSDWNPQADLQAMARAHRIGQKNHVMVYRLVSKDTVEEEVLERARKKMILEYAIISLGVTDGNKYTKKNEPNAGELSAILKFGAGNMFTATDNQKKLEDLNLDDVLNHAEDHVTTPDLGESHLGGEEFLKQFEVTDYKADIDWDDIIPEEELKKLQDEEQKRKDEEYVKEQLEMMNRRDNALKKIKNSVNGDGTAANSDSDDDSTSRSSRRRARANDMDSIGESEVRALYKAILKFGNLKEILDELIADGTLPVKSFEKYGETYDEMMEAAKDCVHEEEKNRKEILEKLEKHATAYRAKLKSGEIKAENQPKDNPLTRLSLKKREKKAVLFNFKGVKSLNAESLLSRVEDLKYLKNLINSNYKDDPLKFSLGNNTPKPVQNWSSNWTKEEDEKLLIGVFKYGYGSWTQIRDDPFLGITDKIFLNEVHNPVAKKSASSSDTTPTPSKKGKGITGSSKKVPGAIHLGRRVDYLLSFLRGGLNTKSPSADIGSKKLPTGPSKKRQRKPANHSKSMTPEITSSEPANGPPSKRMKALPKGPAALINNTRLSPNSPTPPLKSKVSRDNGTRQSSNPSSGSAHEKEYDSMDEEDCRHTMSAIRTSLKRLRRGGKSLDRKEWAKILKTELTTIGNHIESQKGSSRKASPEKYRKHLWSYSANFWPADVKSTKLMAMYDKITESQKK
Sialic acid-binding Ig-like lectin 9 (Homo sapiens), sequence (Q9Y336 whole entry): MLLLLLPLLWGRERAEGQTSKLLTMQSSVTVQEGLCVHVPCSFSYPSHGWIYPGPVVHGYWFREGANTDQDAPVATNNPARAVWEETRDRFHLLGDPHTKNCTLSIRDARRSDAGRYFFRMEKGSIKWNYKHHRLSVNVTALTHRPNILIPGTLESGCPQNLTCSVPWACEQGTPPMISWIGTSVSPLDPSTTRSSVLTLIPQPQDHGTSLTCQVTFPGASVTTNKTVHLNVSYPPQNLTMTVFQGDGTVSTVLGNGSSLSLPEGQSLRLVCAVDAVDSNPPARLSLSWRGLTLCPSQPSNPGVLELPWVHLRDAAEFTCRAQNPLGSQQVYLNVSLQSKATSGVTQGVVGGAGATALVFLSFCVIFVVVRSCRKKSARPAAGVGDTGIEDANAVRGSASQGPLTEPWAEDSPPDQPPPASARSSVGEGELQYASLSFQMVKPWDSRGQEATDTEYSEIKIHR

On to `Cc1ccccc1-c1cc(C(=O)N2CCn3c(C)nnc3C2)[nH]n1`, for which the Percent Effect in assay [1] is -5.53%; in assay [2], 10.5%; in [3], -1.51%; in assay [4] it was 3.48%; in assay [5] it was 6.01%; in assay [6], 0%. In addition, the Percent Effect was 4.34% in assay [7]; 4.27% in assay [8]; -0.49% in assay [9]; 17.1% in assay [10]; -10.8% in assay [11].
As for `Cc1nccn1-c1cc(CNC(=O)CCNC(=O)C2CCCC2)ccn1`, the Percent Effect in assay [1] is -5.76%; in [2], 21.1%; in [3], -10%; in [4] it was 9.11%; in [5], 6.63%; in assay [6], -4.68%. Also, the Percent Effect in assay [7] is 5.84%; in [8], 5.17%; in [9], 8.37%; in assay [10], 23.5%; in assay [11], -6.78%.
For `CSc1ncccc1C(=O)N1C[C@H]2CC[C@@H]1CN(c1ncccn1)C2`, the Percent Effect in [1] is -4.71%; in [2] it was 7.79%; in [3] it was 4.3%; in assay [4], 12.7%; in assay [5], 1.87%; in assay [6], -31.7%. Also, the Percent Effect in assay [7] is 6.82%; in assay [8] it was -0.196%; in assay [9] it was 7.53%; in assay [10], 11.1%; in assay [11], -5.74%.
For the compound `CC(=O)c1cccc(OCCCC(=O)N(C)CCc2ccncc2)c1`, the Percent Effect in assay [1] was -2.19%; in assay [2], 8.11%; in assay [3], -3.93%; in [4] it was 2.37%; in [5], 3.67%; in assay [6], -1.91%. In addition, the Percent Effect in [7] was 16.4%; in assay [8], 16.1%; in [9] it was 8.99%; in assay [10], 17.1%; in assay [11], -2.34%.
As for `O=C(CN1CCCCC1Cn1cncn1)NC1CCN(C2CC2)CC1` (stereo unspecified), the Percent Effect is -0.975% in [1]; -2.7% in [2]; -4.13% in assay [3]; 22.5% in assay [4]; 3.28% in assay [5]; -1.43% in [6]. In addition, the Percent Effect in [7] was 5.86%; in assay [8], 2.27%; in assay [9], 2.65%; in assay [10] it was 7.32%; in assay [11], -11.3%.
Consider `Cc1nc(CN2CCOC(CN(C)c3cccnn3)C2)cs1` (stereo unspecified), for which the Percent Effect in assay [1] was 0.938%; in assay [2], 0%; in assay [3] it was -2.69%; in assay [4], -0.951%; in assay [5] it was 4.8%; in assay [6] it was 1.47%. Further, the Percent Effect turned out to be 5.74% in [7]; 10.8% in assay [8]; 2.86% in [9]; 2.35% in assay [10]; 0.286% in assay [11].
For `O=C(Cn1nc(-c2ccc(F)cc2)oc1=O)NCc1ccc(F)cc1`, the Percent Effect in assay [1] was 0.533%; in [2] it was 10.5%; in assay [3] it was -7.15%; in [4], -1.53%; in assay [5], -7.52%; in [6], -6.9%. Also, the Percent Effect is 13.4% in [7]; 21% in [8]; 0.49% in [9]; 7.32% in assay [10]; -14.3% in assay [11].
`Cc1nc(C)n(CC2CCCN2CC(=O)Nc2ccnn2C(C)C)n1` (stereo unspecified): the Percent Effect in assay [1] is 3.15%; in assay [2] it was 18.4%; in assay [3], 16%; in assay [4] it was -8.63%; in [5] it was -8.31%; in [6], 2.16%. In addition, the Percent Effect in [7] is 14%; in assay [8], 1.93%; in assay [9] it was 5.42%; in assay [10] it was 16.1%; in assay [11] it was -6.21%.
`Cc1ccc(SCC(=O)NS(=O)(=O)c2ccc3c(c2)OCCO3)cc1`: the Percent Effect in assay [1] was -2.38%; in assay [2] it was -10.5%; in [3] it was 2.56%; in assay [4] it was -1.45%; in assay [5], 5.45%; in assay [6], -2.68%. For the same compound, the Percent Effect in assay [7] is 15%; in assay [8], 3.33%; in [9] it was -6.37%; in assay [10] it was -7.32%; in assay [11], -0.431%.
Consider `COc1ccc(OC)c(C2C3=C(COC3=O)Nc3[nH]nc(C)c32)c1` (stereo unspecified), for which the Percent Effect is -1.85% in assay [1]; 17.3% in [2]; 0.267% in assay [3]; -8.04% in assay [4]; 5.11% in assay [5]; 17.1% in assay [6]. In addition, the Percent Effect is 3.33% in [7]; 7.65% in [8]; 4.23% in [9]; 10.3% in [10]; -11.1% in assay [11].
Consider `CS(=O)(=O)N1CC[C@]2(C[C@@H](OCC3CCC3)CO2)C1`, for which the Percent Effect in assay [1] was -3.98%; in [2], 16.2%; in assay [3] it was -8.34%; in assay [4] it was 20.7%; in assay [5], 2.64%; in [6], 1.24%. In addition, the Percent Effect in assay [7] is 11.6%; in assay [8], -1.67%; in [9], 5.38%; in assay [10], 18.5%; in assay [11], -5.25%.
